pPAFAH inh = pPAFAH (human) enzyme inhibition; Q13093; recombinant pPAFAH, FP-rhodamine probe fluorescence polarization; inhibition, % at 3.39 µM; hit rate 1.5% among 330,000;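 active means inhibition above the mean inhibition across the screen plus 3 SD, cut at about 25% in these data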;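 further: inhibitors block binding of the rhodamine activity-based probe so polarization drops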
Target sequence (Q13093 whole entry, looked up): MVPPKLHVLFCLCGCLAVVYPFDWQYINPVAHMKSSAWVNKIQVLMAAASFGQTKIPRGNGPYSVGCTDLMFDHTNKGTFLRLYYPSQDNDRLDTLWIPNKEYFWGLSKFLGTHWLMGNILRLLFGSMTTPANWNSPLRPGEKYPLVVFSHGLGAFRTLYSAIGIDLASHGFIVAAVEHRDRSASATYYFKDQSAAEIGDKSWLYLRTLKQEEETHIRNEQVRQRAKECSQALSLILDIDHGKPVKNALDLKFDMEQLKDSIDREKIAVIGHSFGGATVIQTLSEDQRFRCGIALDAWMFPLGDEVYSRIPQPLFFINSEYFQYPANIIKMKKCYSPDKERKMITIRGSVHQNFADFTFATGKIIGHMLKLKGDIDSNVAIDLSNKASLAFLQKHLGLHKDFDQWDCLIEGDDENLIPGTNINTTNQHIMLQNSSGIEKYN
PAFAH2 inh = inhibitors of human PAFAH2; recombinant PAFAH2, FP-rhodamine activity probe, fluorescence polarization; inhibition, % at 3.39 µM; hit rate 0.99% among 340,000; AID 492956;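 active means inhibition above the mean over all tested compounds plus 3 SD, cut at about 30% in these data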;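 further: inhibitors block probe labeling of enzyme so polarization drops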
PP5 primary = inhibitors of human protein phosphatase 5 (PP5). AID 1987. purified PP5c, OMFP substrate fluorescence. inhibition, % at 6.7 µM. P53041. hit rate 0.18% among 320,000;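 active means inhibition above the campaign's mean inhibition across all tested compounds plus 3 SD, cut at about 9.5% in these data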
PAFAH1B2 inh = PAFAH1B2 (human) inhibition. AID 492953. inhibition, % at 3.39 µM. P68402. hit rate 1.2% among 340,000. recombinant PAFAH1B2, FP-rhodamine activity probe, fluorescence polarization;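 active means inhibition above the mean of all tested compounds plus 3 SD, cut at about 24% in these data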
PAFAH1B3 inh = PAFAH1B3 (human) inhibition | hit rate 0.28% among 340,000 | recombinant PAFAH1B3, FP-rhodamine probe, fluorescence polarization | inhibition, % at 3.39 µM;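 active means inhibition above the screen-wide average of all tested compounds plus 3 SD, cut at about 25% in these data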
Target sequence (Q15102 whole entry, looked up): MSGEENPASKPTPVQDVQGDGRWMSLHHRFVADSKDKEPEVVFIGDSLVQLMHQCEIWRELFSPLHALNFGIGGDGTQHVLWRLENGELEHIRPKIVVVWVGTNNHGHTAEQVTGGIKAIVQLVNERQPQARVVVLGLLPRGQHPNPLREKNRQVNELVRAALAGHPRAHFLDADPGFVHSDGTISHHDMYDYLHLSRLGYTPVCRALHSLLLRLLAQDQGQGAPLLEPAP
PP1 inh = blocks human PP1-alpha phosphatase, a PP5 counter-screen | hit rate 0.9% among 320,000 | inhibition, % at 6.7 µM | P62136 | purified PP1alpha, OMFP fluorescence | AID 2235;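 active means inhibition above the mean inhibition of all tested compounds plus 3 SD, computed separately for each screening campaign, cut at about 15% in these data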
PP1 inh confirm = human PP1 phosphatase inhibition, confirmation; shares compounds with PP1 inh; purified PP1alpha, OMFP substrate fluorescence; inhibition, % at 6.7 µM; hit rate 52% among 1,900;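 active means mean PP1 inhibition above a set limit taken from the earlier primary screen, cut at about 15% in these data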
PP5 inh counter = counter-screen for PP1 inhibitors: human PP5 phosphatase inhibition; AID 2360; hit rate 4% among 1,900; inhibition, % at 6.7 µM; shares compounds with PP1 inh; purified PP5c, OMFP fluorescence;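 active means mean PP5 inhibition over triplicate wells above about 9.5% taken from the earlier PP1 screen, limit read from the data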
Large screens that a line does not name were inactive (follow-up assays come after a bar, where shown). Rows were chosen to be rich in hits. Some 3.4% of all compounds tested hit in one or more screens of this group.

CCc1ccc(CN(C)C(=O)c2ccc3c(c2)OCCO3)cc1	none
O=[N+]([O-])c1ccc(Sc2ncc3ccccn23)nc1	none
S=c1[nH]nc(-c2cc(-c3ccccc3)n[nH]2)n1/N=C/C=C/c1ccccc1	PP1 inh 23 | PP1 inh confirm 17 | PP5 inh counter inactive
O=C1NCN(c2ccccc2)C12CCN(CCCC(c1ccc(F)cc1)c1ccc(F)cc1)CC2	PP1 inh 19 | PP1 inh confirm inactive | PP5 inh counter inactive
COc1ccc(NC(=O)CSc2nnc(CNC(=O)COc3ccc(Cl)cc3)o2)c(OC)c1	none
Cc1cc2cc(CNC(=O)c3cc4ccccc4o3)ccc2n1C	PP1 inh 22 (no result: PAFAH2 inh, PAFAH1B2 inh, PAFAH1B3 inh) | PP1 inh confirm inactive | PP5 inh counter inactive
O=C(c1cc(-c2ccc(Br)cc2)nc2ccccc12)N1CCC1	PP1 inh 20 | PP1 inh confirm inactive | PP5 inh counter inactive
CC(=O)Nc1ccc(S(=O)(=O)NC(C)CCc2ccccc2)cc1 (stereo unspecified)	none
COc1ccc(C2=NN(C(=O)c3cccs3)C(c3ccccc3O)C2)cc1 (stereo unspecified)	PP1 inh 27 | PP1 inh confirm 19 | PP5 inh counter inactive
COc1cccc(/C=N/Nc2nc(Nc3ccccc3)nc(-n3nc(C)cc3C)n2)c1O	PP5 primary 11, PP1 inh 35 | PP1 inh confirm 36 | PP5 inh counter inactive
Cc1cccc(CS(=O)(=O)Cc2ccc(C(=O)NCCCN3CCOCC3)o2)c1	none
Cc1[nH]c(C)c(C(=O)/C=C/c2ccc([N+](=O)[O-])cc2)c1C	none
CCOc1ccc(N2CC(C(=O)Nc3ccccc3C(=O)N3CCOCC3)CC2=O)cc1 (stereo unspecified)	none
CCN1/C(=C/C=C/C=C/C=C/c2sc3ccccc3[n+]2CC)Sc2ccccc21	PP1 inh 20 | PP1 inh confirm 39 | PP5 inh counter inactive
O=C(Nc1nc(-c2ccccn2)cs1)c1ccc(S(=O)(=O)N2CCCCC2)cc1	PP1 inh 29 (no result: PAFAH2 inh, PAFAH1B2 inh, PAFAH1B3 inh) | PP1 inh confirm 27 | PP5 inh counter inactive
CCc1ccccc1N(C)S(=O)(=O)c1ccc2[nH]cc(C(=O)O)c(=O)c2c1	PP1 inh 24 | PP1 inh confirm 18 | PP5 inh counter inactive
COc1ccc([N+](=O)[O-])cc1NS(=O)(=O)c1cccc(C(=O)O)c1	none
CCOc1ccc(S(=O)(=O)NCc2ccc(OC)cc2)c2cccnc12	PP1 inh 68 | PP1 inh confirm inactive | PP5 inh counter inactive
Cc1nn(CCc2nn[nH]n2)c2nc(-c3ccc(C4CCCCC4)cc3)cc(C(F)(F)F)c12	pPAFAH inh 27, PP1 inh 18 | PP1 inh confirm 26 | PP5 inh counter inactive
Cc1ccc(Nc2cnn(C34CC5CC(CC(CC(=O)O)(C5)C3)C4)c(=O)c2Cl)cc1C	none
COc1cccc(N=Nc2c(=O)[nH]n3c(=O)c4c([nH]c23)CCC4)c1	PP1 inh 20 | PP1 inh confirm 16 | PP5 inh counter inactive
Cc1cccc(NC(=O)c2ccc(C)c(S(=O)(=O)N3CCOCC3)c2)n1	none (no result: pPAFAH inh, PP5 primary, PP1 inh)
COc1ccc(NCc2nnc(SCC(=O)Nc3nc(-c4ccccc4)cs3)n2-c2ccccc2)cc1	PP1 inh 32 | PP1 inh confirm 26 | PP5 inh counter inactive
O=C(COc1ccccc1)NCC(=O)N/N=C/c1ccc(Cl)cc1	none
COc1cc(CNCC(C)C)cc(Br)c1OCC(=O)Nc1ccccc1	none
CCNC(=S)N/N=C/c1cccs1	PP1 inh 37 | PP1 inh confirm inactive | PP5 inh counter inactive
O=C(C1=C(O)C(=O)N(CCN2CCOCC2)C1c1ccc(Br)cc1)c1cc2ccccc2o1 (stereo unspecified)	PP1 inh 23 | PP1 inh confirm inactive | PP5 inh counter inactive
COc1ccc(O)c(/C=C(\C#N)C(=O)Nc2cccnc2)c1	none
Nc1nc(=O)n(C2CC(O)C(CO)O2)cc1F (stereo unspecified)	none (no result: pPAFAH inh, PP5 primary, PP1 inh)
COc1ccccc1/C=C/C=N/n1c(-c2cc(-c3ccccc3)n[nH]2)n[nH]c1=S	PP1 inh 22 | PP1 inh confirm 27 | PP5 inh counter inactive
COc1ccccc1N1Cc2ccccc2C1	PP1 inh 18 | PP1 inh confirm 24 | PP5 inh counter inactive
O=C(OCC(=O)N1CCN(C(=O)c2ccco2)CC1)c1cc(-c2ccco2)nc2ccccc12	pPAFAH inh 31, PAFAH2 inh 52, PP1 inh 22 | PP1 inh confirm inactive | PP5 inh counter inactive
COc1cccc(/C=N/Nc2cc(-n3nc(C)cc3-c3ccccc3)ncn2)c1O	PP1 inh 21 | PP1 inh confirm 32 | PP5 inh counter inactive
COC(=O)C1=C(C)N(Cc2ccccc2)C(=NCc2cccc(C(F)(F)F)c2)N[C@H]1c1cccc(F)c1	PP1 inh 18 | PP1 inh confirm inactive | PP5 inh counter inactive
COc1ccc(C2CN=NC2C(=O)c2ccccc2)cc1 (stereo unspecified)	none (no result: pPAFAH inh, PP5 primary, PP1 inh)
Cc1ccc(S(=O)(=O)c2nnn3c2nc(NC2CCN(Cc4ccccc4)CC2)c2ccccc23)cc1C	PP1 inh 21 | PP1 inh confirm inactive | PP5 inh counter inactive
CCN(C(=O)c1cc2c(=O)[nH]c3ccc(C)cc3c2s1)c1ccc(F)cc1	PP1 inh 18 | PP1 inh confirm 17 | PP5 inh counter inactive
COc1ccccc1N1CCN(C2CCCN(C(=O)CCn3cncn3)C2)CC1 (stereo unspecified)	none
CC1=NN(c2ccc(C(=O)O)cc2)C(=O)/C1=C\c1ccc(OC(=O)c2cccs2)cc1	PP1 inh 29 | PP1 inh confirm 18 | PP5 inh counter inactive
CCNc1nc(SCCOc2ccc(Cl)cc2Cl)nc(N(C)C)n1	none (no result: pPAFAH inh, PP5 primary, PP1 inh)
COc1ccc(OCC(O)CN2CCNCC2)cc1 (stereo unspecified)	none (no result: pPAFAH inh, PP5 primary, PP1 inh)
Cc1ccc(-c2nnc(SCC(=O)N/N=C/c3ccc(C)s3)n2-c2ccc(C)cc2)cc1	PP1 inh 20 | PP1 inh confirm inactive | PP5 inh counter inactive
CC1CCCCN1S(=O)(=O)c1ccc(C(=O)Nc2nnc(-c3ccccn3)o2)cc1 (stereo unspecified)	PP1 inh 23 | PP1 inh confirm 22 | PP5 inh counter inactive
COc1ccc(C2C(C(=O)c3ccco3)=C(O)C(=O)N2CCc2ccccc2)cc1OC (stereo unspecified)	PP1 inh 30 | PP1 inh confirm 29 | PP5 inh counter inactive
CCc1nnc(NS(=O)(=O)c2ccc(NC(=S)NC(=O)/C=C/c3ccc(C(C)C)cc3)cc2)s1	PP1 inh 26 | PP1 inh confirm 32 | PP5 inh counter inactive
Cn1c(=O)c(C(=O)N2CCc3ccccc32)cc2cccnc21	none
CC(C)(C)N/C=C(\C#N)S(=O)(=O)c1ccc(Br)cc1	none (no result: PAFAH2 inh, PAFAH1B2 inh, PAFAH1B3 inh)
O=S(=O)(c1ccc2c(c1)CCCN2)N1CCCC1	none
